Test results reported in ChEMBL document CHEMBL3433997, “St. Jude Leishmania screening dataset” (2016).

Each molecule was assayed against Hexose transporter 1 (Plasmodium falciparum) (UniProt O97467) (assay: ST_JUDE_LEISH: Cytotoxicity at 2uM final concentration against transgenic Leishmania Mexicana promastigotes LmPfHT that are glucose transport deficient and complemented with the Plasmodium falciparum hexose transporter. Activity is measured by DNA content using SYBR green in vitro).
Type: functional

Point of comparison: Cc1ccc(NC(=O)c2ccc(CN3CCCN(CC4CCCCC4)CC3)cc2)cc1F, inhibition 6.75%. Against it:
- COc1cc(-c2nc(-c3ccc(C(=O)c4ccc(F)cc4)cc3)c(-c3ccccc3)[nH]2)cc(OC)c1O — lower, -0.56%
- Cc1ccc(C(C)C)c(Oc2ccc3nc(N)nc(N)c3c2)c1 — higher, 8.97%
- Cc1nc2ccc3nc(NC(=O)c4ccno4)sc3c2s1 — lower, 1.13%
- Cc1cc(N/N=C/c2ccccc2[N+](=O)[O-])c2cccc(C)c2n1 — higher, 13.9%
- Cc1ccccc1C1CCN(C2CCC(NC(=O)c3ccc(-c4cccc(C(F)(F)F)c4)o3)CC2)CC1 (stereo not given) — lower, 2.19%
- Cc1cccc2nc(-c3cccc(-c4ccc(CNCc5cnn(-c6ccccc6)n5)cc4)c3)[nH]c12 — lower, 2.02%
- CC(=O)c1c(Cc2ccccc2Cl)c[nH]c1C — lower, 3.16%
- NC1CCN(Cc2cccc(-c3ccc(-c4nc5ccccc5[nH]4)cc3)c2)C1 (stereo not given) — lower, 2.18%
- COc1ccc(NS(=O)(=O)c2ccc(Oc3nc(C)nc4sc5c(c34)CCCC5)cc2)cc1 — lower, 3.7%
- CN1CCN(c2ccnc3ccc(NC(=O)Nc4cccc5c(Br)cccc45)cc23)CC1 — lower, 3.33%
- COc1cc(C=CC(=O)N2CCN(Cc3cccc(C)c3)CC2)ccc1OCc1c(C)noc1C — higher, 6.88%
- N#Cc1ccc(N2CCN(Cc3cccc(-c4cccc(-c5nc6cc(C(F)(F)F)ccc6[nH]5)c4)c3)CC2)nc1 — lower, 0.73%
- COc1cc(NC(=O)c2sc(-c3ccc(Cl)cc3)cc2NC(=O)CN2CC[C@@H](O)C2)ccc1OCCN1CCCC1 — higher, 15.1%
- Oc1ccc2[nH]c(-c3cccc(F)c3)nc2c1CN1CCC(O)(c2ccccc2)CC1 — lower, 4.5%
- Cc1nnc(N2C(=N)SC(=Cc3ccc(-c4ccc(OC(F)(F)F)cc4)o3)C2=O)s1 — lower, 2.59%
- Cc1ccc(CN2CCN(c3cc4c(cc3Cl)CCN4C(=O)Cc3ccc(NC(=O)c4ccc(C(F)(F)F)cc4)cc3)CC2)cc1 — lower, 5.46%
- O=S(=O)(c1csc2ccccc12)N(CCC(O)(C(F)(F)F)C(F)(F)F)Cc1cccc(O)c1 — lower, -2.19%
- CC1CCCN(S(=O)(=O)c2ccc(NC(=O)c3cc(-c4ccccc4O)n[nH]3)cc2)C1 (stereo not given) — lower, 3.54%
- Cc1cccc(OCCCCON2C(=N)N=C(N)NC2(C)C)c1C — lower, 0.14%
- O=[N+]([O-])c1cccc(-c2ccc(C=NNc3cc(N4CCCC4)nc(N4CCCC4)n3)o2)c1 — lower, 3.17%
- Cc1c(CNCCCNc2nc3ccccc3[nH]2)sc(C(F)F)c1Br — lower, 0.8%
- O=C(COc1ccccc1)Nn1cnc2ccccc21 — lower, 0.83%
- Cc1cc(Oc2ccc(-n3ccnc3)cc2)nc(N2CCN(CCCN3CCCC3)CC2)n1 — lower, 5.53%
- O=C(Cc1ccc(NC(=O)c2ccc(O)c(-c3cccc([N+](=O)[O-])c3)c2)cc1)NCCN1CCCCC1 — lower, -1.26%
- CC(C)C(C)(C#N)NC(=O)CSc1nc2ccc([N+](=O)[O-])cc2s1 (stereo not given) — lower, 0.01%
- CNCCCNc1ccnc2cc(Cl)ccc12 — lower, 4.53%
- COC(=O)Nc1ccc(-c2ccc(C(=O)NC3CCN(C[C@H](O)c4ccnc5ccc(OC)cc45)CC3)cc2)c(C)c1 — lower, 0.01%
- CNCc1ccc2nc(-c3coc(Cc4cc(Cl)ccc4OCC(C)C)n3)[nH]c2c1 — lower, 4.9%
- O=C(Nc1cccc(C(F)(F)F)c1)NC1CCN(c2ccnc3ccccc23)C1 (stereo not given) — lower, -0.4%
- CCc1c(C)c2ccc3c(c2oc1=O)CN(CCc1ccc(F)cc1)CO3 — lower, 6.16%
- COc1ccc(NC(=O)[C@H](CC(C)C)Nc2cc(C)nc(NCCc3ccccc3)n2)cc1 — lower, 3.69%
- COc1cc(CNC[C@@H](O)[C@H](Cc2ccccc2)NC(=O)c2cc(C3CCCC3)cc(N3CCCCS3(=O)=O)c2)cc(OC)c1 — lower, 5.6%
- Cc1cccc2nc(-c3cccc(-c4cccc(CN5CCC(CO)CC5)c4)c3)[nH]c12 — higher, 8.91%
- C[C@H](Cc1ccc(C[C@@H](C)NCC(O)c2cc(Cl)c(N)c(Cl)c2)cc1)NCC(O)c1cc(Cl)c(N)c(Cl)c1 (stereo not given in full) — lower, 0.31%
- COc1ccc2c(=NN=Cc3ccccc3)cc(C)[nH]c2c1 — higher, 11.5%
- C[C@@H](N)C#Cc1cc2c(Nc3ccc(OCc4cccc(F)c4)c(Cl)c3)ncnc2s1 — lower, 4.76%
- CCCNS(=O)(=O)c1ccc(NC(=O)C(C)Oc2ccc([N+](=O)[O-])cc2)cc1 (stereo not given) — lower, 0.29%
- COc1cccc2c(NN=Cc3cccc(Cl)c3)cc(C)nc12 — lower, 0.14%
- O=C(NCc1cccc(Br)c1)c1ccc(CNC2CCN(Cc3ccccc3)CC2)cc1 — lower, 1.61%

Each molecule was assayed against Glucose transporter (Leishmania mexicana) (UniProt O61059) (assay: ST_JUDE_LEISH: Cytotoxicity at 2uM final concentration against transgenic Leishmania Mexicana promastigotes LmGT2 that are glucose transport deficient and complemented with the L. Mexicana glucose transporter 2. Activity is measured by DNA content using SYBR green in vitro).
Type: functional

Point of comparison: CCCNS(=O)(=O)c1ccc(NC(=O)C(C)Oc2ccc([N+](=O)[O-])cc2)cc1 (stereo not given), inhibition -4.88%. Against it:
- COc1cc(-c2nc(-c3ccc(C(=O)c4ccc(F)cc4)cc3)c(-c3ccccc3)[nH]2)cc(OC)c1O — higher, 0.05%
- Cc1ccc(C(C)C)c(Oc2ccc3nc(N)nc(N)c3c2)c1 — higher, 5.01%
- Cc1nc2ccc3nc(NC(=O)c4ccno4)sc3c2s1 — higher, -1.31%
- Cc1cc(N/N=C/c2ccccc2[N+](=O)[O-])c2cccc(C)c2n1 — higher, 7.94%
- Cc1ccccc1C1CCN(C2CCC(NC(=O)c3ccc(-c4cccc(C(F)(F)F)c4)o3)CC2)CC1 (stereo not given) — higher, 3.24%
- Cc1cccc2nc(-c3cccc(-c4ccc(CNCc5cnn(-c6ccccc6)n5)cc4)c3)[nH]c12 — higher, 0.22%
- Cc1ccc(NC(=O)c2ccc(CN3CCCN(CC4CCCCC4)CC3)cc2)cc1F — higher, 11.2%
- CC(=O)c1c(Cc2ccccc2Cl)c[nH]c1C — higher, -1.32%
- NC1CCN(Cc2cccc(-c3ccc(-c4nc5ccccc5[nH]4)cc3)c2)C1 (stereo not given) — higher, 1.99%
- COc1ccc(NS(=O)(=O)c2ccc(Oc3nc(C)nc4sc5c(c34)CCCC5)cc2)cc1 — higher, 2.29%
- CN1CCN(c2ccnc3ccc(NC(=O)Nc4cccc5c(Br)cccc45)cc23)CC1 — higher, 2.86%
- COc1cc(C=CC(=O)N2CCN(Cc3cccc(C)c3)CC2)ccc1OCc1c(C)noc1C — higher, 6.13%
- N#Cc1ccc(N2CCN(Cc3cccc(-c4cccc(-c5nc6cc(C(F)(F)F)ccc6[nH]5)c4)c3)CC2)nc1 — higher, -2.37%
- COc1cc(NC(=O)c2sc(-c3ccc(Cl)cc3)cc2NC(=O)CN2CC[C@@H](O)C2)ccc1OCCN1CCCC1 — higher, 4.88%
- Oc1ccc2[nH]c(-c3cccc(F)c3)nc2c1CN1CCC(O)(c2ccccc2)CC1 — higher, 1.7%
- Cc1nnc(N2C(=N)SC(=Cc3ccc(-c4ccc(OC(F)(F)F)cc4)o3)C2=O)s1 — higher, 3.61%
- Cc1ccc(CN2CCN(c3cc4c(cc3Cl)CCN4C(=O)Cc3ccc(NC(=O)c4ccc(C(F)(F)F)cc4)cc3)CC2)cc1 — higher, 1.59%
- O=S(=O)(c1csc2ccccc12)N(CCC(O)(C(F)(F)F)C(F)(F)F)Cc1cccc(O)c1 — lower, -4.98%
- CC1CCCN(S(=O)(=O)c2ccc(NC(=O)c3cc(-c4ccccc4O)n[nH]3)cc2)C1 (stereo not given) — higher, 0.62%
- Cc1cccc(OCCCCON2C(=N)N=C(N)NC2(C)C)c1C — higher, 1.69%
- O=[N+]([O-])c1cccc(-c2ccc(C=NNc3cc(N4CCCC4)nc(N4CCCC4)n3)o2)c1 — higher, 3.82%
- Cc1c(CNCCCNc2nc3ccccc3[nH]2)sc(C(F)F)c1Br — higher, 1.17%
- O=C(COc1ccccc1)Nn1cnc2ccccc21 — higher, 0.3%
- Cc1cc(Oc2ccc(-n3ccnc3)cc2)nc(N2CCN(CCCN3CCCC3)CC2)n1 — higher, 2.69%
- O=C(Cc1ccc(NC(=O)c2ccc(O)c(-c3cccc([N+](=O)[O-])c3)c2)cc1)NCCN1CCCCC1 — higher, -0.03%
- CC(C)C(C)(C#N)NC(=O)CSc1nc2ccc([N+](=O)[O-])cc2s1 (stereo not given) — higher, -1.55%
- CNCCCNc1ccnc2cc(Cl)ccc12 — higher, 5.03%
- COC(=O)Nc1ccc(-c2ccc(C(=O)NC3CCN(C[C@H](O)c4ccnc5ccc(OC)cc45)CC3)cc2)c(C)c1 — higher, -1.03%
- CNCc1ccc2nc(-c3coc(Cc4cc(Cl)ccc4OCC(C)C)n3)[nH]c2c1 — higher, 3.77%
- O=C(Nc1cccc(C(F)(F)F)c1)NC1CCN(c2ccnc3ccccc23)C1 (stereo not given) — higher, 6.33%
- CCc1c(C)c2ccc3c(c2oc1=O)CN(CCc1ccc(F)cc1)CO3 — higher, 5.28%
- COc1ccc(NC(=O)[C@H](CC(C)C)Nc2cc(C)nc(NCCc3ccccc3)n2)cc1 — higher, 1.94%
- COc1cc(CNC[C@@H](O)[C@H](Cc2ccccc2)NC(=O)c2cc(C3CCCC3)cc(N3CCCCS3(=O)=O)c2)cc(OC)c1 — higher, 6.05%
- Cc1cccc2nc(-c3cccc(-c4cccc(CN5CCC(CO)CC5)c4)c3)[nH]c12 — higher, 8.87%
- C[C@H](Cc1ccc(C[C@@H](C)NCC(O)c2cc(Cl)c(N)c(Cl)c2)cc1)NCC(O)c1cc(Cl)c(N)c(Cl)c1 (stereo not given in full) — higher, 1.14%
- COc1ccc2c(=NN=Cc3ccccc3)cc(C)[nH]c2c1 — higher, 8.31%
- C[C@@H](N)C#Cc1cc2c(Nc3ccc(OCc4cccc(F)c4)c(Cl)c3)ncnc2s1 — higher, 2.27%
- COc1cccc2c(NN=Cc3cccc(Cl)c3)cc(C)nc12 — higher, 1.05%
- O=C(NCc1cccc(Br)c1)c1ccc(CNC2CCN(Cc3ccccc3)CC2)cc1 — higher, 5.37%
